Test in all cases: NCI-60 one-dose screen, 48 h (100 = growth as untreated, 0 = no growth, -100 = all killed)
The subject of one test is SK-MEL-2 melanoma. Conditions: 10 µM unless noted.
The next test has as its system EKVX NSCLC. Conditions: 10 µM unless noted.
The next test concerns SN12C renal. As to conditions: 10 µM unless noted.
Another test deals with UO-31 renal. As to conditions: 10 µM unless noted.
Another test concerns ACHN renal. As to conditions: 10 µM unless noted.
The test system of a further test is CAKI-1 renal. Conditions: 10 µM.
A further test concerns A498 renal. Conditions: 10 µM unless noted.
The next test has as its system CCRF-CEM leukemia. Conditions: 10 µM unless noted.
The next test concerns MOLT-4 leukemia. As to conditions: 10 µM unless noted.
A further test concerns SR leukemia. As to conditions: 10 µM unless noted.
For the next test, the system named is RPMI-8226 leukemia. Conditions: 10 µM unless noted.
A further test deals with OVCAR-8 ovarian. Conditions: 10 µM unless noted.
For a further test, the system named is OVCAR-4 ovarian. As to conditions: 10 µM unless noted.
Another test has as its system SK-OV-3 ovarian. As to conditions: 10 µM unless noted.
The subject of the next test is OVCAR-3 ovarian. As to conditions: 10 µM unless noted.
A further test relates to HS 578T breast. Conditions: 10 µM unless noted.
Another test has as its system NCI/ADR-RES ovarian. As to conditions: 10 µM unless noted.
The test system of a further test is OVCAR-5 ovarian. Conditions: 10 µM unless noted.
For another test, the system named is IGROV1 ovarian. Conditions: 10 µM unless noted.

This is part of a sample that, as a whole, favours compounds with a hit. Of some 83,000 tested, about 20% had one in any assay.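 Values shown are percent growth following 48 h exposure of cells in 96-well plates to a single concentration of compound; below 10 was considered active.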 Unmarked numbers belong to inactive results. Active and inactive are the calls of the source.

Take `CCC1(C(N)=O)CC2C=CC1CC2` (centres undefined): the growth was 124% with SK-MEL-2 melanoma; 115% with EKVX NSCLC; 118% in the test with SN12C renal; 90.8% in the test with UO-31 renal; 107% in the test with ACHN renal; 96.6% in the test on CAKI-1 renal. In addition, the growth is 95.7% with A498 renal; 127% with CCRF-CEM leukemia; 111% in the test with MOLT-4 leukemia; 109% in the test with SR leukemia; 89.1% in the test with RPMI-8226 leukemia; 61.2% with OVCAR-8 ovarian. The growth with OVCAR-4 ovarian was 108%; in the test with SK-OV-3 ovarian it was 91.9%; with OVCAR-3 ovarian, 115%; with HS 578T breast, 149%; with NCI/ADR-RES ovarian, 244%.

As to `O=C1c2ccccc2OC=C(c2ccccc2)N1CCCCNc1ccc(F)cc1`, the growth in the test with SK-MEL-2 melanoma was 89.2%; in the test with EKVX NSCLC it was 96.8%; with SN12C renal, 77.4%; with UO-31 renal, 53.5%; in the test with ACHN renal it was 97.5%; in the test with CAKI-1 renal it was 85.8%. Also, the growth was 98.3% with A498 renal; 63.7% in the test with CCRF-CEM leukemia; 48.4% in the test with MOLT-4 leukemia; 81% with SR leukemia; 69.8% in the test on RPMI-8226 leukemia; 80.6% with OVCAR-8 ovarian. The growth with OVCAR-5 ovarian was 95.7%; in the test on OVCAR-4 ovarian, 89.9%; in the test with IGROV1 ovarian, 81.9%; in the test with OVCAR-3 ovarian, 110%; with HS 578T breast it was 94.7%; in the test on NCI/ADR-RES ovarian, 85.8%.

As for `COc1ccc(OCC(O)CN2CCN(c3ccc(Cl)cc3)CC2)cc1` (centres undefined), the growth with SK-MEL-2 melanoma is 135%; in the test on EKVX NSCLC it was 97.4%; with SN12C renal it was 105%; with UO-31 renal, 76%; in the test on ACHN renal, 101%; in the test on CAKI-1 renal it was 79.9%. The growth is 82.8% in the test with A498 renal; 113% in the test with CCRF-CEM leukemia; 107% with MOLT-4 leukemia; 112% in the test with SR leukemia; 61.6% with OVCAR-8 ovarian; 79.8% in the test on OVCAR-4 ovarian. Also, the growth with SK-OV-3 ovarian was 90.7%; in the test with OVCAR-3 ovarian it was 105%; with HS 578T breast it was 123%; in the test with NCI/ADR-RES ovarian, 185%.

Take `O=C(NCCNc1nccc(-c2c(-c3cccc(O)c3)nc3sccn23)n1)c1cccc(C(F)(F)F)c1`: the growth with SK-MEL-2 melanoma was 62.1%; in the test with EKVX NSCLC it was 91.6%; in the test on SN12C renal, 83.2%; with UO-31 renal it was 73.4%; in the test on ACHN renal it was 66.1%; in the test on CAKI-1 renal, 75.6%. The growth in the test with A498 renal is 84.5%; in the test with CCRF-CEM leukemia, 37.5%; with MOLT-4 leukemia it was 61.5%; with SR leukemia, 97%; in the test with RPMI-8226 leukemia it was 44.2%; with OVCAR-5 ovarian, 113%. Besides, the growth is 117% in the test with OVCAR-4 ovarian; 84.2% in the test with SK-OV-3 ovarian; 62.1% in the test with IGROV1 ovarian; 89.8% in the test with OVCAR-3 ovarian; 98.3% in the test on NCI/ADR-RES ovarian.

Take `Oc1ccccc1/C=N/c1ccccn1`: the growth in the test with SK-MEL-2 melanoma was 97.8%; in the test on EKVX NSCLC it was 112%; in the test on SN12C renal, 116%; in the test with UO-31 renal, 92.1%; with ACHN renal, 106%; in the test on CAKI-1 renal it was 104%. In addition, the growth is 89.5% in the test on A498 renal; 116% with CCRF-CEM leukemia; 102% with MOLT-4 leukemia; 104% in the test on SR leukemia; 78% in the test with RPMI-8226 leukemia; 95% in the test with OVCAR-8 ovarian. Moreover, the growth was 106% with OVCAR-4 ovarian, 99.6% in the test with SK-OV-3 ovarian, 111% in the test on OVCAR-3 ovarian and 143% in the test on HS 578T breast.

For `COc1ccccc1P(c1ccccc1OC)c1ccccc1OC`, the growth is 99.1% in the test on SK-MEL-2 melanoma; 91% with EKVX NSCLC; 113% with SN12C renal; 86.1% in the test with UO-31 renal; 98.3% in the test on ACHN renal; 86.2% in the test with CAKI-1 renal. In addition, the growth with A498 renal is 79.4%; in the test with CCRF-CEM leukemia, 130%; in the test on MOLT-4 leukemia, 105%; with SR leukemia it was 107%; in the test on RPMI-8226 leukemia, 113%; in the test on OVCAR-8 ovarian it was 66%. Besides, the growth in the test with OVCAR-4 ovarian is 100%; with SK-OV-3 ovarian, 91.2%; in the test with OVCAR-3 ovarian it was 108%; in the test with HS 578T breast it was 133%; with NCI/ADR-RES ovarian, 172%.

As to `O=C(Nc1ccc(-n2ccc3c(NC(=O)c4ccccc4)ncnc32)cc1)Nc1ccc(Cl)c(Cl)c1`, the growth is 11.7% in the test on SK-MEL-2 melanoma; 27.3% in the test with EKVX NSCLC; 15.8% with SN12C renal; 9.15% (active) with UO-31 renal; 27.8% with ACHN renal; 30.8% in the test on CAKI-1 renal. In addition, the growth in the test on A498 renal was 90.5%; in the test on CCRF-CEM leukemia, -10.2% (active); with MOLT-4 leukemia, 28.7%; in the test with SR leukemia, -6.07% (active); in the test on RPMI-8226 leukemia, -1.3% (active); with OVCAR-8 ovarian, 0.377% (active). In addition, the growth is 39.6% in the test on OVCAR-5 ovarian; -74.1% (active) in the test with OVCAR-4 ovarian; 67.9% with SK-OV-3 ovarian; -2.23% (active) in the test on IGROV1 ovarian; -67.1% (active) with OVCAR-3 ovarian; 53.2% in the test with NCI/ADR-RES ovarian.

In the case of `CC(C)(C)C(=O)/C=c1/[nH]c(=O)/c(=C/c2ccccc2O)s1`, the growth is 67.6% in the test with SK-MEL-2 melanoma; 61.1% in the test on EKVX NSCLC; 58.2% in the test on SN12C renal; 67.4% in the test on UO-31 renal; 74.5% with ACHN renal; 81.1% with CAKI-1 renal. In addition, the growth in the test on A498 renal is 55.6%; in the test with CCRF-CEM leukemia it was 57.8%; with RPMI-8226 leukemia it was 60%; in the test with OVCAR-8 ovarian it was 66.9%; with OVCAR-5 ovarian, 86.9%; with OVCAR-4 ovarian, 67.3%. Besides, the growth with SK-OV-3 ovarian was 81.4%; with IGROV1 ovarian it was 50.1%; in the test on OVCAR-3 ovarian, 20.2%; with HS 578T breast, 71.7%; in the test with NCI/ADR-RES ovarian, 47.1%.

Take `CCCC(=O)Oc1ccc(/C(=C(\C)c2ccc(OC)cc2)c2ccc(OCCN3CCCCC3)cc2)cc1`: the growth in the test on SK-MEL-2 melanoma is 80.9%; in the test with EKVX NSCLC it was 89.1%; in the test on SN12C renal, 84.8%; with UO-31 renal, 65.2%; with ACHN renal, 91.8%; in the test with A498 renal it was 80.7%. Also, the growth was 83.3% in the test with CCRF-CEM leukemia; 72.5% in the test on MOLT-4 leukemia; -14.9% (active) in the test on SR leukemia; 56.9% in the test on RPMI-8226 leukemia; 90.4% in the test with OVCAR-8 ovarian; 86.4% in the test with OVCAR-5 ovarian. The growth is 75% in the test with OVCAR-4 ovarian; 79.9% in the test with SK-OV-3 ovarian; 89.9% in the test with IGROV1 ovarian; 89.4% in the test on OVCAR-3 ovarian; 84.3% in the test with HS 578T breast; 75.6% in the test on NCI/ADR-RES ovarian.

The values above are taken from PubChem BioAssay (NCI).
